{
  "source": "PubChem BioAssay (NCATS)",
  "note": "Inconclusive results are not listed. Values without a mark were called inactive. Activity calls are given as the source filed them. Calls follow the shape of the dose curve; as a rule, active = well fitted curve in the direction sought with a large enough effect; inconclusive = small, poorly fitted or top-dose-only effect, or another doubt; inactive = no such curve, though single readings can be large; an effect the other way counts as inactive or inconclusive.",
  "data": [
    {"molecular_target": "Calcium and integrin-binding protein 1 (Homo sapiens) (UniProt Q99828)", "sequence (Q99828 whole entry, looked up)": "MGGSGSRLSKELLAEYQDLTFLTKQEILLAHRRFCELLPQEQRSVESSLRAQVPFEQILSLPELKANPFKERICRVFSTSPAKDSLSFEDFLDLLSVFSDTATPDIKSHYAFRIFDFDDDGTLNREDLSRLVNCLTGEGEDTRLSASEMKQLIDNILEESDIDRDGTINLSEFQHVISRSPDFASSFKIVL", "experiment": "Validation qHTS for Identification of Calcium Integrin Binding protein 1 (CIB1) Competitor (AID 1508618); also: % is scaled to controls: 0 for no effect and ±100 for the full control effect", "conditions": "CIB1-GST / FITC-alphaIIb peptide fluorescence polarization; series mostly up to 114 µM; activity change, negative = inhibition: at the top concentration", "summary_of_the_method": "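In this qHTS validation, the LOPAC set (up to 114 uM) was tested for blocking CIB1 binding to a fluorescein-tagged alphaIIb peptide, with FP detection at 480/540 nm.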", "units": {"activity change, negative = inhibition": "%"}, "values": [
      {"compound": "O=C1CCCN1CC#CCN1CCCC1", "activity change, negative = inhibition": 8.13},
      {"compound": "CCCCc1ccc(C(=O)O)nc1", "activity change, negative = inhibition": 8.65},
      {"compound": "Clc1cnc(Oc2ccc(Oc3ncc(Cl)cc3Cl)cc2)c(Cl)c1", "activity change, negative = inhibition": 5.93},
      {"compound": "C[C@]12CCC3C(CC[C@H]4C[C@H](O)CC[C@]34C)C1CC[C@@H]2C(=O)CO", "note": "(stereo partly drawn)", "activity change, negative = inhibition": 9.34},
      {"compound": "c1ccc2sc(C3(N4CCCCC4)CCCCC3)cc2c1", "activity change, negative = inhibition": 7.16},
      {"compound": "CCCN(CCC)[C@@H]1CCc2ccc(O)cc2C1", "activity change, negative = inhibition": 2.09},
      {"compound": "NC(CP(=O)(O)O)C(=O)O", "note": "(stereo not drawn)", "activity change, negative = inhibition": 8.73},
      {"compound": "O=C(Cc1ccc(Cl)c(Cl)c1)N1CCCCC1CN1CCCC1", "note": "(stereo not drawn)", "activity change, negative = inhibition": 3.85},
      {"compound": "COc1cc(C(O)CN)ccc1O", "note": "(stereo not drawn)", "activity change, negative = inhibition": 11.1},
      {"compound": "NC(CCP(=O)(O)O)C(=O)O", "note": "(stereo not drawn)", "activity change, negative = inhibition": 6.14},
      {"compound": "C#CCOC(=O)C1=CCCN(C)C1", "activity change, negative = inhibition": 17.8},
      {"compound": "CC(C)Oc1cccnc1N(C)C1CCN(Cc2ccccc2)CC1", "activity change, negative = inhibition": -8.32},
      {"compound": "C[N+]1(C)C2CCC1CC(OC(=O)C(CO)c1ccccc1)C2", "note": "(stereo not drawn)", "outcome": "inactive"},
      {"compound": "CN[C@@H]1C[C@@H](c2ccc(Cl)c(Cl)c2)c2ccccc21", "activity change, negative = inhibition": 1.88},
      {"compound": "NCCc1c[nH]c2ccccc12", "activity change, negative = inhibition": 3}
    ]},
    {"molecular_target": "Calcium and integrin-binding protein 1 (Homo sapiens) (UniProt Q99828)", "experiment": "Primary qHTS for Identification of Calcium Integrin Binding Protein 1 (CIB1) Competitor (AID 1508620); also: top concentration of the series differs between compounds; % is scaled to controls: 0 for no effect and ±100 for the full control effect", "conditions": "CIB1-GST / FITC-alphaIIb peptide fluorescence polarization; series mostly up to 57.7 µM; activity change, negative = inhibition: at the top concentration", "summary_of_the_method": "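Fluorescence polarization competition: GST-tagged CIB1 (1 uM final) preincubated with compound 15 min at room temperature, then FITC-labelled alphaIIb peptide (100 nM final) added. After 15 min at room temperature, polarization read at Ex 480/Em 540.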", "values": [
      {"compound": "COc1ccc(C(=O)c2c(C)n(CCN3CCOCC3)c3cc(I)ccc23)cc1", "activity change, negative = inhibition": "-14%"},
      {"compound": "Nc1ccc(N=Nc2ccccc2)cc1", "activity change, negative = inhibition": "-9.37% [at 228 µM]"},
      {"compound": "O=S(=O)(F)Cc1ccccc1", "activity change, negative = inhibition": "0.0622%"},
      {"compound": "NC1=NC(=O)N2CC12", "note": "(stereo not drawn)", "activity change, negative = inhibition": "-9.77%"},
      {"compound": "C[C@]12CC[C@@H]3[C@@H](CCC4=CC(=O)CC[C@@H]43)[C@@H]1CC[C@@H]2OC(=O)CCc1ccccc1", "activity change, negative = inhibition": "0.703%"},
      {"compound": "Nc1ccc(Cl)cc1", "activity change, negative = inhibition": "-3.69% [at 228 µM]"},
      {"compound": "C[C@@H]1CC[C@@]2(OC1)O[C@H]1C[C@H]3[C@@H]4CC=C5C[C@@H](O[C@@H]6O[C@H](CO)[C@@H](O[C@@H]7O[C@@H](C)[C@H](O)[C@@H](O)[C@@H]7O)[C@H](O)[C@@H]6O[C@@H]6O[C@@H](C)[C@H](O)[C@@H](O)[C@@H]6O)CC[C@]5(C)[C@@H]4CC[C@]3(C)[C@@H]1[C@H]2C", "activity change, negative = inhibition": "4.92%"},
      {"compound": "CC(C)(C)[C@]1(O)C[C@@H]2OC(=O)C[C@@]23C(=O)O[C@@H]2OC(=O)[C@H](O)C213", "note": "(stereo partly drawn)", "activity change, negative = inhibition": "-0.103%"},
      {"compound": "c1ccc2c(CN3CCNCC3)cccc2c1", "activity change, negative = inhibition": "-1.14%"},
      {"compound": "O=c1[nH]c2ccccc2n1C1CCN(Cc2ccc(-c3[nH]c4cc5ncnc5cc4nc3-c3ccccc3)cc2)CC1", "activity change, negative = inhibition": "-2.47%"},
      {"compound": "CC(C)(C)c1cc(C=C(C#N)C#N)cc(Br)c1O", "activity change, negative = inhibition": "1.15%"},
      {"compound": "C[C@H]1CCCC=CC2C[C@H](O)C[C@@H]2[C@H](O)C=CC(=O)O1", "note": "(stereo partly drawn)", "activity change, negative = inhibition": "-7.28%"},
      {"compound": "CC=C(C)C(=O)O[C@H]1C(C)=C2[C@@H]3OC(=O)[C@@](C)(O)[C@@]3(O)[C@@H](OC(=O)CCC)C[C@](C)(OC(C)=O)[C@@H]2[C@@H]1OC(=O)CCCCCCC", "activity change, negative = inhibition": "0.626%"},
      {"compound": "Nc1ccc(Cl)cc1N", "activity change, negative = inhibition": "-12.1% [at 228 µM]"},
      {"compound": "C[C@@]12OC(=O)[C@]1([C@@H](O)[C@@H]1C=CCCC1)NC(=O)[C@H]2CCCl", "activity change, negative = inhibition": "-0.319%"},
      {"compound": "C[C@H]([C@H](O)CCC(C)(C)O)[C@H]1CC[C@@]2(O)C3=CC(=O)[C@@H]4C[C@@H](O)[C@@H](O)C[C@]4(C)[C@@H]3CC[C@]12C", "activity change, negative = inhibition": "-1.08%"},
      {"compound": "O=[N+]([O-])c1c2ccccc2cc2ccccc12", "activity change, negative = inhibition": "-6.19% [at 228 µM]"},
      {"compound": "COC1=C[C@@H]2[C@@H]3Cc4ccc(OC)c(O)c4[C@]2(CCN3C)CC1=O", "outcome": "inactive"},
      {"compound": "Cc1nc(-c2ccc(-c3ccc(C(=O)N4CCc5cc6c(cc54)C4(CCN(C)CC4)CO6)cc3)c(C)c2)no1", "activity change, negative = inhibition": "-5.07%"},
      {"compound": "CCOC(=O)c1cncn1[C@H](C)c1ccccc1", "activity change, negative = inhibition": "-0.103%"},
      {"compound": "CN1CCN(c2ccc([N+](=O)[O-])c3no[n+]([O-])c23)CC1", "outcome": "inactive"},
      {"compound": "Nc1c(Cl)c(Cl)c(Cl)c(Cl)c1Cl", "activity change, negative = inhibition": "4.22% [at 228 µM]"}
    ]},
    {"system": "not listed separately", "experiment": "Counterscreen qHTS for small molecule stabilizers of the endoplasmic reticulum resident proteome: GLuc-NoTag assay (AID 1508627);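 also: SH-SY5Y cells given compound then 100 nM thapsigargin to empty ER calcium; 0% = thapsigargin alone and -100% = DMSO vehicle control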", "conditions": "Gaussia luciferase NoTag secretion counterscreen, luminescence, thapsigargin 100 nM for final 4 h; series mostly up to 76.4 µM; activity change, negative = inhibition: at the top concentration", "summary_of_the_method": "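SH-SY5Y cells stably expressing constitutively secreted GLuc without SERCaMP tag, exposed to compound for 19 hr, then to 100 nM thapsigargin for 4 hr at 37C. Medium luciferase was read by coelenterazine luminescence without lysis.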", "values": [
      {"compound": "Nc1ccc(N=Nc2ccccc2)cc1", "activity change, negative = inhibition": "-9.01% [at 157 µM]"},
      {"compound": "c1ccc2c(CN3CCNCC3)cccc2c1", "activity change, negative = inhibition": "-14.4%"},
      {"compound": "C[C@H]1CCCC=CC2C[C@H](O)C[C@@H]2[C@H](O)C=CC(=O)O1", "note": "(stereo partly drawn)", "activity change, negative = inhibition": "-51.6%"},
      {"compound": "CC=C(C)C(=O)O[C@H]1C(C)=C2[C@@H]3OC(=O)[C@@](C)(O)[C@@]3(O)[C@@H](OC(=O)CCC)C[C@](C)(OC(C)=O)[C@@H]2[C@@H]1OC(=O)CCCCCCC", "activity change, negative = inhibition": "16.5%"},
      {"compound": "Nc1ccc(Cl)cc1N", "activity change, negative = inhibition": "29.3% [at 157 µM]"},
      {"compound": "O=[N+]([O-])c1c2ccccc2cc2ccccc12", "activity change, negative = inhibition": "9.92% [at 157 µM]"},
      {"compound": "CN1CCN(c2ccc([N+](=O)[O-])c3no[n+]([O-])c23)CC1", "activity change, negative = inhibition": "14.5%"},
      {"compound": "Nc1c(Cl)c(Cl)c(Cl)c(Cl)c1Cl", "activity change, negative = inhibition": "6.04% [at 157 µM]"}
    ]},
    {"system": "not listed separately", "experiment": "Confirmatory qHTS for small molecule stabilizers of the endoplasmic reticulum resident proteome: Secreted ER Calcium Modulated Protein (SERCaMP) assay (AID 1508628); also: nearly all actives have a fitted effect of over 40% in size; also: potency is read from the fitted curve at half-maximal effect;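 as to activity change, negative = decrease: SH-SY5Y cells given compound 16 h then thapsigargin 100 nM for 4 h; % is scaled to controls: 0 for no effect and ±100 for the full control effect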", "conditions": "SERCaMP secreted luciferase ER calcium/proteostasis reporter; series mostly up to 76.3 µM; activity change, negative = decrease: at the top concentration", "summary_of_the_method": "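We seeded SH-SY5Y-GLuc-SERCaMP cells, added compounds (three concentrations in the primary run, eleven up to 76.6 uM in confirmation), incubated 16 h, depleted ER calcium with thapsigargin, and read luciferase 4 h later.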", "values": [
      {"compound": "Nc1ccc(N=Nc2ccccc2)cc1", "Potency": "44.7 µM (active)"},
      {"compound": "C[C@H]1CCCC=CC2C[C@H](O)C[C@@H]2[C@H](O)C=CC(=O)O1", "note": "(stereo partly drawn)", "activity change, negative = decrease": "-51.1%"},
      {"compound": "CC=C(C)C(=O)O[C@H]1C(C)=C2[C@@H]3OC(=O)[C@@](C)(O)[C@@]3(O)[C@@H](OC(=O)CCC)C[C@](C)(OC(C)=O)[C@@H]2[C@@H]1OC(=O)CCCCCCC", "activity change, negative = decrease": "12.7%"},
      {"compound": "O=[N+]([O-])c1c2ccccc2cc2ccccc12", "activity change, negative = decrease": "10.1% [at 156 µM]"},
      {"compound": "CN1CCN(c2ccc([N+](=O)[O-])c3no[n+]([O-])c23)CC1", "activity change, negative = decrease": "-9.86%"},
      {"compound": "Nc1c(Cl)c(Cl)c(Cl)c(Cl)c1Cl", "activity change, negative = decrease": "13.6% [at 156 µM]"}
    ]},
    {"system": "not listed separately", "experiment": "Cell Viability qHTS for small molecule stabilizers of the endoplasmic reticulum resident proteome (AID 1508629);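 also: compound exposure about 46 h in total before the viability read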; also: potency is read from the fitted curve at half-maximal effect;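 as to max response: human SH-SY5Y neuroblastoma cells carrying the GLuc-SERCaMP reporter; % is scaled to controls: 0 for no effect and ±100 for the full control effect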", "conditions": "cell viability counter-screen, 100 nM thapsigargin for final 4 h", "units": {"max response": "%"}, "values": [
      {"compound": "Nc1ccc(N=Nc2ccccc2)cc1", "max response": 1.98},
      {"compound": "c1ccc2c(CN3CCNCC3)cccc2c1", "max response": 15},
      {"compound": "C[C@H]1CCCC=CC2C[C@H](O)C[C@@H]2[C@H](O)C=CC(=O)O1", "note": "(stereo partly drawn)", "Potency": "0.0708 µM (active)"},
      {"compound": "CC=C(C)C(=O)O[C@H]1C(C)=C2[C@@H]3OC(=O)[C@@](C)(O)[C@@]3(O)[C@@H](OC(=O)CCC)C[C@](C)(OC(C)=O)[C@@H]2[C@@H]1OC(=O)CCCCCCC", "Potency": "0.282 µM (active)"},
      {"compound": "Nc1ccc(Cl)cc1N", "max response": 1.89},
      {"compound": "O=[N+]([O-])c1c2ccccc2cc2ccccc12", "max response": -4.03},
      {"compound": "Nc1c(Cl)c(Cl)c(Cl)c(Cl)c1Cl", "max response": 1.55}
    ]}
  ]
}
